Measured values published in PubChem BioAssay.
Active and inactive are the calls of the source. Unless noted, the rule behind the calls is not given here.

Columns and labels:
[1] = compounds binding Alexa647 anti-His antibody – biochemical, small-molecule microarray, 635 nm fluorescence, artefact control for SMM control protein annotation, primary screen (AID 1128); conditions: higher = more signal;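 note: score merges feature fluorescence with signal-to-noise for each printed compound spot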
[2] = tested on: Human papillomavirus type 1a E7 protein (residues 1-88); experiment: HPV1a E7 small-molecule binders, primary screen, biochemical, small-molecule microarray, residues 1-88, 635 nm (AID 1129); conditions: small-molecule microarray binding, fluorescence 635 nm; higher = more signal
[3] = biological target: Focal adhesion kinase 1 (Homo sapiens) (UniProt Q05397); experiment: PTK2 protein binding on printed compound slides – biochemical, small-molecule microarray, 635/667 nm fluorescence, BSA, DTT, primary screen (AID 1130); conditions: 635 nm fluorescence, higher = more signal;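 note: composite of spot emission at 667 nm and signal to noise over triplicate slides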
Focal adhesion kinase 1 (Homo sapiens), sequence (Q05397 whole entry, looked up): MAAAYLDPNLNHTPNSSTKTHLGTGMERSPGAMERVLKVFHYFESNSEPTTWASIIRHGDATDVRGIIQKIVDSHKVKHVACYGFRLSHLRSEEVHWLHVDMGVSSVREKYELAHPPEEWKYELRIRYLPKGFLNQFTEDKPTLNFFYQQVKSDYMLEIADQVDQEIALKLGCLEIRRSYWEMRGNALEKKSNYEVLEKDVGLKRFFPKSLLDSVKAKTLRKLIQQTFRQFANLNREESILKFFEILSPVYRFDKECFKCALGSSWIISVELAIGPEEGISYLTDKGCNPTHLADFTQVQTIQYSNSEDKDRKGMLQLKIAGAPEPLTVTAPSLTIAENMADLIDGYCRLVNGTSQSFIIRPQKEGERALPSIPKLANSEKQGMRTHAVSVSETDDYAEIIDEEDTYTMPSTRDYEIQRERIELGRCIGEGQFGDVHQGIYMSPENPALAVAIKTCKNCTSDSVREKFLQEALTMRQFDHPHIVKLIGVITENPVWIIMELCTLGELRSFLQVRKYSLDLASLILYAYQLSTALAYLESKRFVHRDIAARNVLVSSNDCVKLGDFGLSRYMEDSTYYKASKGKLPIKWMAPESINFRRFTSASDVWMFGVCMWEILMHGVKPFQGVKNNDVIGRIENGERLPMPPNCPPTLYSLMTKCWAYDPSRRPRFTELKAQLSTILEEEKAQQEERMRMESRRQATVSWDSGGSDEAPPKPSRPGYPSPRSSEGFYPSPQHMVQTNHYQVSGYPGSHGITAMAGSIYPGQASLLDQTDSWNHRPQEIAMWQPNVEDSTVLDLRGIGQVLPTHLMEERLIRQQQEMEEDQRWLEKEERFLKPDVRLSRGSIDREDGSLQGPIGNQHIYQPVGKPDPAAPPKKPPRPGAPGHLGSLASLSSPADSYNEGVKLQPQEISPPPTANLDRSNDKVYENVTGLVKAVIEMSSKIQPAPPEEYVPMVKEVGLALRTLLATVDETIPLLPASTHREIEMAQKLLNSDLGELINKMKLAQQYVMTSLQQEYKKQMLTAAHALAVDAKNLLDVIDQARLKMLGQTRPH

[4] = tested on: Fibrinogen (Alexa647-labelled); experiment: Alexa647-fibrinogen binding to printed small molecules – biochemical, small-molecule microarray, 635/667 nm fluorescence, artefact control for SMM control-protein annotation, profiling panel (AID 1131); conditions: fibrinogen-A647 binding fluorescence, higher = more signal;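 note: z-score merges 667 nm fluorescence with per-spot signal-to-noise over triplicate slides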
[5] = biological target: Follistatin (Homo sapiens) (UniProt P19883); experiment: FST protein binding to printed compounds – biochemical, small-molecule microarray, 635/667 nm fluorescence, primary screen (AID 1132); conditions: 635 nm fluorescence, higher = more signal
Follistatin (Homo sapiens), sequence (P19883 whole entry, looked up): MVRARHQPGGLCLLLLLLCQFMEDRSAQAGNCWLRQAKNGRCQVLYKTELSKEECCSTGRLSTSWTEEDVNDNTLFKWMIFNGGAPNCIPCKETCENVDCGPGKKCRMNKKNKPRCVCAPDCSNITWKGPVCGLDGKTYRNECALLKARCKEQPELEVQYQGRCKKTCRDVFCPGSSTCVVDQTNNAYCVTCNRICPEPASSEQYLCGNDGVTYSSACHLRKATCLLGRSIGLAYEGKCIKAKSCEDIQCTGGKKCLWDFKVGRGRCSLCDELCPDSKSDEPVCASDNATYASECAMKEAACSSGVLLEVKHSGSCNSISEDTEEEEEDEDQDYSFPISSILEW

[6] = biological target: Fibroblast growth factor 2 (Homo sapiens) (UniProt P09038); experiment: basic fibroblast growth factor binding to printed compounds – biochemical, small-molecule microarray, 635/667 nm fluorescence, primary screen (AID 1133); conditions: FGF2, fluorescence 635/667, higher = more signal
Fibroblast growth factor 2 (Homo sapiens), sequence (P09038 whole entry, looked up): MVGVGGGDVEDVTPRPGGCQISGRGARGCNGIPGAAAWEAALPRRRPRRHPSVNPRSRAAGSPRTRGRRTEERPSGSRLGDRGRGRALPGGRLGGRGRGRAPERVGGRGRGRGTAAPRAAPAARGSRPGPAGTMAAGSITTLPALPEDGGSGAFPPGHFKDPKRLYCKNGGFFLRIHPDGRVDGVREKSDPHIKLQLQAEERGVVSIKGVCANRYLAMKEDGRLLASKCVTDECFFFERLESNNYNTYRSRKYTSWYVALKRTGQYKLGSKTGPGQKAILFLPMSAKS

[7] = JC-1 mitochondrial potential readout, lung cancer cells – cell-based, A549, JC-1 fluorescence, basal, 24 h, 100 nL, profiling panel (AID 1138); conditions: higher = more signal;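 note: A549 lung adenocarcinoma cells under basal conditions with no added stimulus; test concentration not given here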
Lefty1 = Lefty1 protein binding to printed compounds – biochemical, small-molecule microarray, 635/667 nm fluorescence, primary screen (AID 1139); conditions: fluorescence 635/667, higher = more signal
[8] = tested on: wheat germ agglutinin (Triticum aestivum), Alexa647-labelled; experiment: Alexa647-WGA lectin binding to printed small molecules – biochemical, small-molecule microarray, 635/667 nm fluorescence, artefact control for SMM control-protein annotation, profiling panel (AID 1140); conditions: WGA-A647 binding, 635 nm fluorescence, higher = more signal;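 note: score merges 667 nm feature emission with signal to noise over triplicate slides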
[9] = biological target: Luciferin 4-monooxygenase (Photinus pyralis) (UniProt P08659); experiment: inhibition of purified Photinus pyralis luciferase – biochemical, luminescence, purified enzyme, 2006 set, primary screen (AID 1141); conditions: purified firefly luciferase, SteadyGlo luminescence, 30 min; higher = more signal, called active from +8 up or from −8 down;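 note: cell-free assay with purified firefly luciferase at 100 ng per well in PBS; test concentration not given here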
Luciferin 4-monooxygenase (Photinus pyralis), sequence (P08659 whole entry, looked up): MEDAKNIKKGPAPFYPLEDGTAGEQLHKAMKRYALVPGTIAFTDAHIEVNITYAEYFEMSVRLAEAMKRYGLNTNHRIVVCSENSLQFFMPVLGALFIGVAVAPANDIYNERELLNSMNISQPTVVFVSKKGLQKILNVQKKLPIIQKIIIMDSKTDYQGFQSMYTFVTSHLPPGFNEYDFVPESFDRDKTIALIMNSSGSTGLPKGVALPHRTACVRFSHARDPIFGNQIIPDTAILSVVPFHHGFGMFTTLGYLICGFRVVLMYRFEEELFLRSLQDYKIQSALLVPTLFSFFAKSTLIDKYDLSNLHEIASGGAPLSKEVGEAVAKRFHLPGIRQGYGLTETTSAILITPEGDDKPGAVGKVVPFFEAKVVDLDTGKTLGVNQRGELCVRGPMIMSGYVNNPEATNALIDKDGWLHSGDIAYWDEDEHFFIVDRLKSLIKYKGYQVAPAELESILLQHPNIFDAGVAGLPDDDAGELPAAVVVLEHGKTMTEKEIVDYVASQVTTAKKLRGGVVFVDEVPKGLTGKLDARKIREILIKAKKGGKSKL

[10] = tested on: Wnt5a (protein binding on small-molecule microarray); experiment: small molecules binding Wnt5a protein – biophysical, small-molecule microarray, 635/667 nm fluorescence, primary screen (AID 1142); conditions: 635 nm fluorescence, higher = more signal;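 note: fluorescence read at 667 nm with signal to noise per printed feature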
[11] = ATP-based viability of Huh7 replicon cells – cell-based, CellTiter-Glo luminescence, basal, 48 h, cytotoxicity control for HCV replication inhibitor project, primary screen (AID 1143); conditions: higher = more signal, called active from +8 up or from −8 down;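 note: Huh7 hepatoma cells carrying a hepatitis C replication reporter with no stimulus; test concentration not given here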
[12] = Pseudomonas biofilm growth suppression – PAO1 strain, BacTiter-Glo luminescence, LB-PBS, primary screen (AID 1144); conditions: P. aeruginosa PAO1 biofilm, 12 h, higher = more signal
[13] = basal CRE-LacZ reporter activity in PC12 – cell-based, unstimulated, primary screen (AID 1145); conditions: no forskolin, luminescence, 4.5 h, higher = more signal, called active from +8 up or from −8 down
[14] = forskolin-driven CRE-LacZ activity in PC12 – cell-based, CRE-LacZ reporter, forskolin-stimulated, primary screen (AID 1146); conditions: luminescence, 4.5 h, higher = more signal, called active from +8 up or from −8 down;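 note: PC12 cells with 6xCRE LacZ reporter stimulated by forskolin 10 µM; beta-galactosidase reporter signal reflecting CREB driven transcription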
[15] = biological target: Streptavidin (Streptomyces avidinii) (UniProt P22629); experiment: compounds binding control protein streptavidin – biophysical, small-molecule microarray, 635/667 nm fluorescence, artefact control for SMM compound annotation, primary screen (AID 1147); conditions: higher = more signal;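 note: signal reflects streptavidin binding to arrayed compounds as a control protein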
Streptavidin (Streptomyces avidinii), sequence (P22629 whole entry, looked up): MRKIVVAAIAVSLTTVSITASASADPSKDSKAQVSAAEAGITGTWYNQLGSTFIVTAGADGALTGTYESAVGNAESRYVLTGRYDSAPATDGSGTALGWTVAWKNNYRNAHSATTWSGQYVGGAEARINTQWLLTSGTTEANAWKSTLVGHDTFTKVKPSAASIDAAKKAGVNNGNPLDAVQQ

[16] = probe aInhba binding on compound microarray – biochemical, small-molecule microarray, 635/667 nm fluorescence, primary screen (AID 1148); conditions: higher = more signal;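 note: score merges 667nm spot fluorescence with signal-to-noise for antibody binding to printed compounds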
Torsin-1A (Homo sapiens) [17] = biological target: Torsin-1A (Homo sapiens) (UniProt O14656); experiment: TOR1A wild-type binding on microarray – cell lysate, small-molecule microarray, lysate, 635/667 nm, primary screen (AID 1149); conditions: COS7 hTOR1A-WT lysate, 635 nm fluorescence, higher = more signal
Torsin-1A (Homo sapiens), sequence (O14656 whole entry, looked up): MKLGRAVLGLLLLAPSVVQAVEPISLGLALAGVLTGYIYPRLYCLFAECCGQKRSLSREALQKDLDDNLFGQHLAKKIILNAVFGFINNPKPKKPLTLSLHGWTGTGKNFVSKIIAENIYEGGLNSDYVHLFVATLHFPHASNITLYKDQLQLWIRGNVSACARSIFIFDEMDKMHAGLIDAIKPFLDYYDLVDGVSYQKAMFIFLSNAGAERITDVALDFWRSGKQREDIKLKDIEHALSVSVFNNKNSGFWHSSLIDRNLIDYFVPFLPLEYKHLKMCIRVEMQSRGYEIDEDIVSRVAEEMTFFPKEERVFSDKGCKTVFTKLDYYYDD

Torsin-1A (Homo sapiens) [18] = biological target: Torsin-1A (Homo sapiens) (UniProt O14656); experiment: torsin A mutant lysate binding on microarrays – cell lysate, small-molecule microarray, COS7 lysate, 635/667 nm fluorescence, primary screen (AID 1150); conditions: COS7 hTOR1A mutant lysate, 635 nm fluorescence, higher = more signal;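 note: score pools 667 nm emission and signal to noise measuring lysate protein binding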
[19] = tested on: Sonic hedgehog protein (Shh); experiment: Sonic hedgehog microarray binding compounds – biochemical, small-molecule microarray, 635/667 nm fluorescence, primary screen (AID 1151); conditions: 635 nm fluorescence, higher = more signal;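 note: Shh protein binding to compounds spotted on small-molecule microarray slides; score combines spot fluorescence intensity with signal-to-noise across triplicate slides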

Row | SMILES | composite z-score [1] | composite z-score [2] | composite z-score [3] | composite z-score [4] | composite z-score [5] | composite z-score [6] | z-score [7] | composite z-score (Lefty1) | composite z-score [8] | z-score [9] | composite z-score [10] | z-score [11] | z-score [12] | z-score [13] | z-score [14] | composite z-score [15] | composite z-score [16] | composite z-score (Torsin-1A (Homo sapiens) [17]) | composite z-score (Torsin-1A (Homo sapiens) [18]) | composite z-score [19]
1 | CN(C)CCCN1C(=O)[C@@]2(c3ccc([N+](=O)[O-])cc3)CC(=O)N(C3CCCCC3)[C@@H]2c2ccc(CO)cc21 | 0.0598 | -1.05 | -0.042 | -0.916 | 0.0687 | 0.836 | -0.493 | -0.262 | 0.12 | 1.2 (inactive) | 0.131 | -1.79 (inactive) | -1.09 (inactive) | -0.464 (inactive) | -0.477 (inactive) | 0.161 | -0.101 | -0.954 | -0.288 | -0.93
2 | COCCOC(=O)N1C(=O)[C@@]2(c3cc(C#CCC(C(=O)OC)C(=O)OC)ccc31)[C@H](c1ccccc1OCCO)N1[C@H](c3ccccc3)[C@H](c3ccccc3)OC(=O)[C@H]1[C@@H]2C(=O)Nc1nc2ccccc2s1 | 2.04 | 0.946 | 0.767 | 0.945 | 1.16 | 1.58 | -1.64 | 1.55 | 0.577 | -2.57 (inactive) | 0.964 | -2.67 (inactive) | -1.9 (inactive) | -0.375 (inactive) | -0.705 (inactive) | 0.129 | 0.135 | 0.983 | 1.08 | 1.49
3 | CCCNC(=O)[C@@]1(C)c2ccccc2C(=O)N(Cc2cc(C(F)(F)F)cc(C(F)(F)F)c2)[C@H]1c1ccc(CO)cc1 | 2.41 | 0.903 | 0.147 | 0.267 | 0.127 | 0.68 | -0.704 | -0.524 | 0.463 | 0.517 (inactive) | -0.332 | -5.52 (inactive) | -0.889 (inactive) | 0.0548 (inactive) | 0.532 (inactive) | -0.974 | -0.128 | -0.0659 | -0.216 | 0.103
4 | Cc1c(NC(=O)/C(C#N)=C/C=C/c2ccccc2)c(=O)n(-c2ccccc2)n1C | 0.378 | 0.466 | -0.358 | 0.68 | 0.58 | 0.366 | -0.158 | 0.451 | 0.343 | -5.86 (inactive) | 0.17 | -0.328 (inactive) | 0.374 (inactive) | -0.967 (inactive) | -0.733 (inactive) | 0.783 | 0.0018 | 0.172 | 0.426 | 0.522
5 | Cc1ccc(S(=O)(=O)N2CC(C(=O)O)=CCC2c2ccccc2)cc1 (stereo not given) | -0.67 | -0.2 | 0.223 | -0.275 | -1.22 | -1.14 | -1.33 | -0.946 | 0.0972 | 1.52 (inactive) | -0.0669 | 0.0982 (inactive) | -0.153 (inactive) | -0.266 (inactive) | 0.222 (inactive) | -0.134 | -0.128 | 1.08 | -0.307 | -0.861
6 | CCCCN1CC=CC23O[C@@H]4/C=C\CCCOC(=O)C4[C@H]2C(=O)N(C(C)CO)[C@@H]3C1=O (stereo not given in full) | -1.02 | -0.582 | -0.56 | 0.347 | -0.446 | -0.38 | 0.532 | -0.291 | -0.362 | -0.315 (inactive) | -0.286 | 0.33 (inactive) | -1.35 (inactive) | -0.907 (inactive) | -0.679 (inactive) | -0.559 | -0.05 | -0.534 | -0.804 | 0.732
7 | O=C1OCCC=C[C@H]2OC34C=CCN(CCN5CCOCC5)C(=O)[C@H]3N(CCO)C(=O)[C@@H]4C12 (stereo not given in full) | 1.07 | -0.793 | -0.379 | 0.236 | 1.11 | 0.785 | -0.849 | 0.648 | 0.418 | -0.0527 (inactive) | -0.141 | 0.473 (inactive) | 0.329 (inactive) | -0.358 (inactive) | -0.0338 (inactive) | -0.983 | -0.168 | -0.23 | 0.0141 | 0.731
8 | CC(=O)NCCCC[C@@H]1NC(=O)[C@@H]2C[C@H](C(=O)NCCCCCC[N+](C)(C)C)[C@H](c3cccc(OCCO)c3)N2C1=O | 2.89 | 1.17 | 0.202 | 0.416 | 1.39 | 1.69 | -0.972 | 1.26 | 0.548 | 0.364 (inactive) | 0.505 | -0.134 (inactive) | -0.445 (inactive) | -0.947 (inactive) | -0.75 (inactive) | -0.206 | -0.0425 | 0.964 | 1.43 | 2.04
9 | COc1ccc(C#Cc2ccc3c(c2)[C@]2(C(=O)N3)[C@H](c3ccc(OCCO)cc3)N3[C@H](c4ccccc4)[C@H](c4ccccc4)OC(=O)[C@H]3[C@@H]2C(=O)Nc2nc3ccccc3s2)cc1 | 0.842 | 1.17 | 0.862 | 0.88 | 1.3 | 1.28 | -2.06 | 1.57 | 0.764 | -3.84 (inactive) | 0.603 | -2.92 (inactive) | -1.54 (inactive) | 0.918 (inactive) | -0.203 (inactive) | 1.07 | 0.143 | 1.15 | 0.564 | 1
10 | CC(=O)N1Cc2ccccc2C[C@@]2(N=C(c3ccc(OCCCO)cc3)O[C@H]2c2ccccc2)C1=O | 2.65 | 1.17 | 0.52 | 0.657 | 1.41 | 1.66 | 0.592 | 0.63 | 1.1 | -2.32 (inactive) | 0.604 | -4.03 (inactive) | -0.519 (inactive) | 1.53 (inactive) | -0.634 (inactive) | 0.326 | 0.482 | 0.513 | 1.17 | 1.69
